This is a sample that favours compounds with a hit; in the whole collection about 5.1% have one here.
MPTP inh: inhibitors of mitochondrial permeability transition pore; inhibition, % at 10 µM; isolated mouse mitochondria, Ca2+ swelling absorbance, 30 min; 360,000 compounds, 1.4% hits;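 active = inhibition of 50% or more, scaled per plate between neutral and stimulator controls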;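 also: 0% = DMSO wells given calcium and 100% = 1 mM EGTA wells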
TMEM16A act: activates or potentiates the mouse TMEM16A chloride channel; 340,000 compounds, 0.3% hits; HEK293 TMEM16A/YFP-H148Q/I152L, iodide quench fluorescence; active compounds read low; Q8BHY3; B-score at 10 µM;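 active = fluorescence-ratio B-score plate-corrected deviation score at least 3 library SD below zero, with starting fluorescence score within 5 deviations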;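 also: channel opened by trigger with iodide after compound preincubation; score built on the fluorescence ratio of max minus min over baseline; more negative score means more quench and so TMEM16A activation or potentiation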
CRFR2-BP ag: agonists of human CRF-binding protein/CRF-R2 receptor complex; AID 588473; activation, % at 13.2 µM; 350,000 compounds, 0.46% hits; HEK293 CRF-R2/CRF-BP, calcium dye fluorescence (FLIPR); percent of saturating CRF peptide response;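 active = activation of at least 50%, plus an integration ratio under a set limit after plate pattern correction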;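 also: plate controls were neutral control wells without compound for no effect and CRF at EC100 for full effect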
TMEM16A inh: blocks the mouse calcium-activated chloride channel TMEM16A | Q8BHY3 | HEK293 TMEM16A/YFP iodide influx fluorescence, ionomycin | normalized B-score (activity score, 25-100; higher = stronger inhibition) at 10 µM | 310,000 compounds, 1.2% hits | AID 588511;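 active = ratio plate-corrected score three or more library SD toward inhibition, starting fluorescence score within five deviations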;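 also: score derived from kinetic fluorescence span divided by baseline fluorescence per well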
CRFR2-BP antag: antagonists of CRF-binding protein/CRF-R2 receptor complex | HEK293 CRF-R2/CRF-BP, CRF-induced calcium fluorescence | inhibition, % at 11.8 µM | 350,000 compounds, 0.59% hits;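 active = inhibition of the ligand-induced calcium signal above about 50% at the single tested concentration, limit read from the data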
GRIN3A LBD mod: modulators (binders) of human NR3A ligand-binding domain; Tm shift relative to glycine control, % at 25 µM; NR3A LBD differential scanning fluorimetry, Tm shift; 0% = protein alone, 100% = glycine-bound protein; AID 1259313; 340,000 compounds, 2.5% hits;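 active = melting temperature shift of at least 10% of the positive control shift, at one fixed dose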
MPTP counter: Rhodamine 123 counter-screen of mitochondrial pore hits; shares compounds with MPTP inh; isolated mitochondria, membrane potential, Rhodamine 123 fluorescence; inhibition, % at 10 µM; 5,000 compounds, 78% hits; in the data active = inhibition above about 22%;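 also: 0% = DMSO vehicle and 100% = positive control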
MPTP swell DR: MPTP inhibition, dose response swelling confirmation; shares compounds with MPTP inh; AID 651561; isolated mitochondria swelling, absorbance; IC50, µM; 780 compounds, 58% hits; in the data active = IC50 below about 20 µM
MPTP cs DR: MPTP inhibitor counter-screen activity, dose response | shares compounds with MPTP inh | isolated mitochondria counterscreen, fluorescence read-out | IC50, µM | 780 compounds, 49% hits | AID 651564; in the data active = IC50 below about 80 µM
* = called active by the depositor; i = inactive; · = no result shown.

SMILES	MPTP inh	TMEM16A act	CRFR2-BP ag	TMEM16A inh	CRFR2-BP antag	GRIN3A LBD mod	MPTP counter	others
Cc1nc2c(OCc3cccc(Cl)c3)cccn2c1N(C)Cc1cccs1	71*	·	·	·	·	·	86*
CC(C)NCC(O)Cn1c2c(c3ccccc31)CCc1c-2cnn1-c1ccccc1 (stereo unspecified)	87*	i	0	i	0	-5	-17
O=C(CCc1ccccc1)NC(NC(=S)Nc1cccc(Cl)c1)C(Cl)(Cl)Cl (stereo unspecified)	94*	i	0	i	17	38*	78*
CC1CCC(NC(=O)COc2ccc(C(=O)c3ccccc3)cc2)CC1 (stereo unspecified)	70*	i	0	i	-3	2	65*
Cc1ccc(C2(C)NC(=O)N(CC(=O)N(Cc3ccccc3)C(C)(C)C)C2=O)cc1 (stereo unspecified)	-2	i	1	i	-7	0	·
Cc1ccc(C(=O)N2CCN(c3ncnc4c(C)csc34)CC2)cc1	34	i	5	i	-9	1	·
Cc1[nH]c(=O)[nH]c(=O)c1S(=O)(=O)Nc1ccc(F)cc1F	0	i	0	i	-12	0	·
C=CC(=O)N1CCCC(Nc2nc(Nc3ccc(N(C)C(=O)CC)cc3C)nc3nc[nH]c23)C1 (stereo unspecified)	0	i	0	·	-5	-1	·
CCOC(=O)c1c(C)oc(NC(=O)COc2ccc(Cl)cc2C)c1C#N	70*	i	0	i	38	1	51*
Cc1cccc(NC(=O)CSc2cc(C)c(C#N)c3nc4ccccc4n23)c1	85*	i	6	i	-6	13*	58*
O=[N+]([O-])c1ccc(NN=Cc2cccc3ccccc23)cc1	89*	i	21	·	-57	34*	71*
COCCC(=O)N1CCC(Oc2ccc(C(=O)NCCc3ccccn3)cc2)CC1	-1	i	2	i	19	-2	·
CC1C(=O)N(Cc2cn(CCC3OCCCO3)nn2)CCS(=O)(=O)N1Cc1ccc(-c2ccc(Cl)nc2)cc1 (stereo unspecified)	0	·	0	·	4	·	·
CN1CCN(C(c2ccc(C(F)(F)F)cc2)c2cc(Cl)c3cccnc3c2O)CC1 (stereo unspecified)	·	·	·	i	·	·	·
O=C(Nc1nnc(SCc2ccccc2F)s1)C1=COCCO1	-1	i	0	i	10	3	·
CCN(c1ccccc1)S(=O)(=O)c1cc(C(=O)Nc2ccc(Br)cc2)ccc1F	97*	i	11	25*	-9	10	89*
Cc1cc(C(=O)NCCc2ccc(Cl)cc2)c2ccccc2n1	2	i	1	i	1	0	·
CC1(C(=O)NS(=O)(=O)Cc2cccc(Cl)c2)CCN1C(=O)C1(c2ccc(Cl)cc2)CCC1 (stereo unspecified)	2	·	·	·	·	·	·
CCC(C)(C)c1ccc(OCC(=O)Nc2ccncc2)cc1	105*	i	-1	i	-17	1	81*
CC(C)c1ccc2c(c1)CC[C@H]1[C@](C)(CN)CCC[C@]21C	88*	i	2	·	-16	0	-5	MPTP swell DR=>100;MPTP cs DR=>80
O=C(CSCc1ccccc1)NCCCN1CCOCC1	0	i	0	i	7	0	·
CCN(c1ccccc1)S(=O)(=O)c1ccc(C(=O)NCC(=O)Nc2ccc(F)c(F)c2F)cc1	1	i	3	·	-9	-7	·
Cc1ccc(CNc2nc(NCc3ccccc3)nc3ccsc23)c(C)c1	53*	·	·	·	·	·	101*
Cc1cc(C)cc(NC(=O)Nc2cc(S(=O)(=O)N(C)C)ccc2C)c1	64*	i	0	i	27	1	84*
COc1ccc(NC(=O)COC(=O)Cn2cnc3ccccc3c2=O)c(OC)c1	0	i	0	·	4	-1	·
SMILES	MPTP inh	TMEM16A act	CRFR2-BP ag	TMEM16A inh	CRFR2-BP antag	GRIN3A LBD mod	MPTP counter	others
Clc1ccc2c(NCc3ccccc3)ccnc2c1	88*	i	0	i	-6	-2	83*
CCOc1cc(CNCc2ccccc2)ccc1OCc1ccc(Cl)cc1	68*	i	0	100*	-19	-6	73*
Cc1ccc(C2=NNC(c3cccc(F)c3)S2)cc1 (stereo unspecified)	0	i	-1	i	-3	-13	·
Cc1ccc(Cn2ncc3c(N4CCCC4)ncnc32)cc1	62*	i	1	i	-10	0	1	MPTP swell DR=>100;MPTP cs DR=>80
Cc1[nH]c(C(=O)N/N=C/c2ccc(C(=O)O)cc2)c(C)c1C(=O)N/N=C/c1ccc(C(=O)O)cc1	2	i	0	i	0	0	·
CSc1cccc(NC(=S)N2CCCN(Cc3ccccc3F)C2)c1	69*	i	13	i	37	-1	81*
CCOC(=O)c1ccc(NC(=O)Nc2ccc(F)cc2)cc1	97*	i	26	i	12	35*	85*
C=C(C)COc1ccc(-c2ncncc2-c2ccc(Br)cc2)c(O)c1	-1	i	7	i	-4	0	·
Fc1cccc(NC(=S)NC2CCCCCCC2)c1	75*	i	8	i	-3	4	98*
CCn1ccnc1CN(C)Cc1cn(-c2ccc(C)cc2)nc1-c1cccc(C)c1	51*	i	4	i	-12	24*	-9	MPTP swell DR=>100;MPTP cs DR=46*
CCOc1ccccc1C(=O)Nc1ccccc1C(N)=O	-3	i	0	i	2	-2	·
O=C(NCC(c1ccco1)N1CCCC1)c1ccc(S(=O)(=O)Nc2ccc(F)cc2)cc1 (stereo unspecified)	2	i	23	·	-17	0	·
CCn1cc(CN(C)S(=O)(=O)c2ccc3ccccc3c2)c(C)n1	91*	i	-2	i	15	-1	85*
Cc1cccc2[nH]c3c(N4CC=C(c5ccc(F)cc5)CC4)ncnc3c12	66*	i	-3	i	1	-4	62*
CCC(=O)Nc1nnc(SCc2ccc(F)cc2)s1	-1	i	0	i	-5	-7	·
O=C1C=C(c2ccc(F)nc2)CCC1	0	i	0	i	-17	3	·
CC(C)Oc1cccc(C(=O)NC(=S)Nc2cccc(C(F)(F)F)c2)c1	2	i	12	i	-31	-4	·
CCCC(=O)Nc1cccc(-c2cn3cccnc3n2)c1	-2	i	2	i	1	1	·
C[C@@H]1CN([C@@H](C)CO)C(=O)CCCn2cc(nn2)CO[C@H]1CN(C)C(=O)c1ccc2ccn(C)c2c1	0	·	1	·	33	·	·

Screening data (PubChem)
